The record followed here is ChEMBL document CHEMBL4513216, “Probing the Open Global Health Chemical Diversity Library for Multistage-Active Starting Points for Next-Generation Antimalarials” (ACS Infect Dis, 2020).

Structures are written as SMILES. Among all 65,000 compounds or so, about 2,100 (3.2%) showed an effect of 50% or more. The median lay at about -52%. The list comes from a sample in which strong results are over-represented; it also holds similar structures and randomly drawn compounds.

In this test the test system is Plasmodium falciparum. Put plainly: Screen against P. falciparum Asexual Blood Stage (ABS), at 5uM. To be noted: tested at 5 uM. The format is functional, Dd2.
As for `CCc1cnc(N)nc1NCCn1cc(Cl)cn1`, the INHIBITION was determined as 55.4%.
Then `Cc1ccc(-c2nnc(CN3CCc4nn(C)c(=O)cc4C3)o2)cc1`, with -38.4%; and `O=C(COc1coc(CN2CCSCC2)cc1=O)c1ccccc1`, with -95.1%; and `c1ccc(C2CCCN(Cc3cc4n(n3)CCNC4)CC2)cc1` (stereo not given), with 37.2%.
For the molecule `CCOCC1CN(C(=O)C2=CCCC2)Cc2cnn(C)c21` (stereo not given), the INHIBITION is on record as -16.8%.
Then `CCCn1cc(NC(=O)c2ccc(S(=O)(=O)CC)cc2)ccc1=O`, with -1.56%.
With `O=C(CCNCc1cccc(O)c1)N1CCc2sccc2C1`, the INHIBITION is given as 52.1%.
For `CN(C)S(=O)(=O)N1CC[C@]2(O)CCN(CCCc3cccnc3)C[C@@H]2C1` the value was -62.2%.
For `Cc1ccc(C(=O)N2CC[C@@H]3[C@H]2CCC(=O)N3CCN(C)C)cn1`, the INHIBITION was -2.53%.
Consider `O=C(NCc1cnc2n1CCN(Cc1ccsc1)CC2)C1CCC1`, for which the INHIBITION was -48.2%.
As to `COc1ccc(OCCc2sc(C3(O)CCCNCC3)nc2C)cc1` (stereo not given), the INHIBITION is recorded as 5.84%.
Consider `CCC(Nc1nc(CCN)nc2ccccc12)c1cccs1` (stereo not given), for which the INHIBITION is recorded as 63.5%.
As for `CN(C)C(=O)COCc1cncc2c1CCN(Cc1ccccn1)C2`, the INHIBITION is on record as 25.8%.
Then `CC(=O)N1[C@H](CN(C)C)C[C@@H]2CN(C(=O)c3cccc(F)c3)CC[C@@H]21`, with -116%; and `Cc1nc(C2CCCNC2)cc(N(C)CCc2ccccc2)n1` (stereo not given), with 53.5%.
Turning to `CCO[C@H]1CC[C@H]2[C@H]1OCCN2C(=O)c1nn(C)c2ccccc12`, the INHIBITION is -77.6%.
`CN(C)[C@@H]1CCN(S(C)(=O)=O)[C@H]1Cc1ccccc1`: the INHIBITION is recorded as 19.4%.
As for `CCc1cnc(N2CCc3cc(C(=O)NC)c(N(C)C)nc3CC2)nc1`, the INHIBITION is -12.1%.
Turning to `CC(C)(C)C1CCC(NCCN2CCOCC2)CC1` (stereo not given), the INHIBITION is recorded as 56.3%.
Turning to `Cc1nn(C)c(Cl)c1C1CCCN1CC(=O)NCc1ccco1` (stereo not given), the INHIBITION was found to be -24.5%.
With `O=C(NCc1ccnc(OCC(F)(F)F)c1)NCC1CCOC1` (stereo not given), the INHIBITION was -16%.
For the molecule `CC(O)(CN1CCN(CCO)CC1)c1cccc(C(F)(F)F)c1` (stereo not given), the INHIBITION was found to be 45.7%.
For `Cc1cc(-c2cnc(N3CCN(C)CC3)nc2-c2ccc(C)s2)on1` the value was -24%; for `COc1ccccc1CCN1CCCC(CN(C)Cc2cc(C)n[nH]2)C1` (stereo not given), 55.5%; for `Cc1[nH]c2ccccc2c1-c1ccnc(N[C@@H](CO)C(C)C)n1`, -9.36%.
For `CC(=O)NCC(=O)Nc1cc(C)n(-c2ccc(Cl)cc2Cl)n1` the value was -97%; for `COc1ccc(Oc2cncc(C3CCCN3C(C)=O)n2)cc1` (stereo not given), -40.9%; for `CCCc1nc(N2CCN(Cc3ccccn3)CC2)c2cnn(C)c2n1`, 19.2%.
Turning to `CCN1CCC(CC(=O)NCc2nc(C)cc(C)n2)CC1`, the INHIBITION is given as -46.7%.
`CSC(C)(C)CNC(=O)NC1CCN(CC2CC2)C1` (stereo not given): the INHIBITION was -35.8%.
Regarding `Cc1noc(C)c1CN1CC[C@@H](OCC2CC2)[C@@H](Cc2ccccc2)C1`, the INHIBITION is on record as 26.2%.
Then `COc1ccc(CNCCC(=O)N2CCc3sccc3C2)cc1O`, with 36.4%; and `CCC(CO)N(Cc1ccsc1)Cc1cccc(O)c1` (stereo not given), with 67.6%.
As to `COc1ccc(-c2nc(C)cc(SCC(N)=O)n2)cc1`, the INHIBITION is given as -104%.
For `Cn1cc(C(=O)NCCc2ccc(OC3CCCC3)cc2)ccc1=O`, the INHIBITION is recorded as -53.4%.
`c1cc(-c2nc3c(c(NCCc4c[nH]cn4)n2)CCNCC3)ccn1`: the INHIBITION is -225%.
Turning to `CCC(CNC(=O)c1ccc(Br)o1)N1CCc2ccccc2C1` (stereo not given), the INHIBITION is 16.3%.
As to `Cc1nc2ccc(C(=O)N3C[C@@H](O)[C@H](N4CCOCC4)C3)cc2[nH]1`, the INHIBITION is on record as -0.956%.
For the molecule `Cc1occc1C(=O)N1C[C@@H]2OCCN(CCN3CCCC3)[C@@H]2C1`, the INHIBITION is listed as -86.8%.
As to `Cc1cc2n(n1)CC(CNCc1ccc(Oc3ccccc3)nc1)CN2` (stereo not given), the INHIBITION is 58.9%.
Take `COCC(c1cccc(C(F)(F)F)c1)N(C)C(=O)c1cccnc1` (stereo not given): the INHIBITION is on record as 66.9%.
For the molecule `Cc1nccn1CCCn1cncc1-c1ccc2c(c1)CC(C)N2C` (stereo not given), the INHIBITION was 49.8%.
Consider `CCS(=O)(=O)CCNc1nc(C2CCCC2)nc2c1cnn2C`, for which the INHIBITION worked out at -115%.
Turning to `O=C(NCc1ccco1)c1cccc(C(=O)NCc2ccco2)n1`, the INHIBITION was -31%.
As to `Cn1cc(CN2CCCC23CCN(c2nc4ccccc4s2)CC3)cn1`, the INHIBITION is 51.7%.
In the case of `O=S(=O)(Cc1ccc(F)cc1)NCc1nnc2n1CCC2`, the INHIBITION is reported as -90.9%.
Take `Cc1nc(CN2CCCn3cnc(COC(C)C)c3C2)cs1`: the INHIBITION is given as -54.9%.
Then `COc1cccc(CNC(Cc2cccs2)c2nc(C)c(C)s2)c1OC` (stereo not given), with -80.8%; and `CC(C)NC(=O)[C@H]1C[C@@H]2[C@@H](C1)OCCN2Cc1cccs1`, with -20.5%.
Regarding `COCCOCC(=O)Nc1ccnn1-c1ccc(Cl)cc1`, the INHIBITION is listed as -100%.
For `Cc1cc2c(cc1Cl)C=CC1(CCN(CC(=O)N3CCCC3)CC1)O2` the value was 59.9%.
For `Cc1cccc(-c2c[nH]c(C3CCCN3)n2)c1` (stereo not given) the value was -5.91%.
For the molecule `CC(C)C(=O)NC1CCCN(C(=O)c2ccc(O)c(Cl)c2)C1` (stereo not given), the INHIBITION is recorded as -84%.
With `Cc1cccc(C(C(=O)NC(C)(C)CN2CCOCC2)N(C)C)c1` (stereo not given), the INHIBITION was 32%.
For the molecule `CN1CCC(CCc2ccnc(NC(=O)c3ccccn3)c2)CC1`, the INHIBITION is -102%.
